In PubChem BioAssay AID463254 (National Center for Advancing Translational Sciences (NCATS), 2010):
Screen size: about 330,000 compounds; about 40 (0.01%) were called active. This is one part of a sample in which actives are shown more often than they occur. Unmarked numbers belong to inactive results. Calls come from the whole dose curve; as a rule, active = well fitted inhibition curve with a large enough effect; inconclusive = small, poorly fitted or top-dose-only effect, or effect the other way; inactive = flat fitted curve, though single readings scatter.

target: Ubiquitin carboxyl-terminal hydrolase 2 (Homo sapiens) (UniProt O75604); assay: qHTS Assay for Inhibitors of Ubiquitin-specific Protease USP2a Using CHOP2 as the Reporter; details: USP2 core, Ub-CHOP2 coupled fluorogenic reporter, 485/531; series mostly up to 38.3 µM; activity change, negative = inhibition: at the top concentration
Sequence (O75604 whole entry, looked up): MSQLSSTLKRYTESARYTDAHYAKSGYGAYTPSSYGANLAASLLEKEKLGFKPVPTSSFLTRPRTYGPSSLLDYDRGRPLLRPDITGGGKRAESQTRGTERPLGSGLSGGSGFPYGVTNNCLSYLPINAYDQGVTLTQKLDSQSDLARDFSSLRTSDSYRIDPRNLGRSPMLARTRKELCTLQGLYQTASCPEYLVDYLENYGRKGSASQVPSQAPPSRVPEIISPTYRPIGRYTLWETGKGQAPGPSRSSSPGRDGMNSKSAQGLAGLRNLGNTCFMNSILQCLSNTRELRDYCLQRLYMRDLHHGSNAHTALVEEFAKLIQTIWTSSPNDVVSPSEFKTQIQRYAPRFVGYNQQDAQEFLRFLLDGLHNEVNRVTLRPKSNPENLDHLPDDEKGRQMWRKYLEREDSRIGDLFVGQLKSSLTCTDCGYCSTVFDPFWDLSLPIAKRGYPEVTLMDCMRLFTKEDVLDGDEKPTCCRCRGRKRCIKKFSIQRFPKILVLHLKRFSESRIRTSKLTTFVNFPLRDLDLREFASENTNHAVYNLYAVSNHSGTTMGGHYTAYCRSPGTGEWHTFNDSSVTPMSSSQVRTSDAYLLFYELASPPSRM
From the text: NIH Molecular Libraries Screening Centers Network [MLSCN] NIH Chemical Genomics Center [NCGC] MLSCN Grant: XO1-MH079852-01 PI Name: Nicholson, Ben. Progenra Inc, Malvern, PA NCGC Assay Overview: Homeostasis of cellular proteins is maintained through a combination of synthesis and degradation. The pathway that accounts for the majority of protein degradation is the ubiquitin-proteasomal pathway. Ubiquitin (Ub) is highly conserved in all cells and the generation of a multi-Ub chain typically targets proteins for degradation by the proteasome. However, ubiquitination is highly reversible and dynamic. Deubiquitination, the reverse process, is catalyzed through the action of enzymes referred to as isopeptidases or deubiquitinating enzymes (DUBs). This group of enzymes is collectively responsible for maintaining adequate pools of free ubiquitin and regulating the ubiquitination status of cellular proteins. The class of DUBs referred to as the ubiquitin-specific proteases (USP) family functions endoproteolytically to cleave Ub chains from a wide range of protein substrates. USP2a deubiquitinates fatty acid synthase (FASN) which has recently been identified as an emerging oncology target. To identify inhibitors of USP2a a cell-free assay was employed. […] The reporter enzyme chosen is an enterokinase called CHOP2, which is activated when the Ub is cleaved by USP2. The free and now activated reporter can subsequently act on its reporter substrate. Thus, this coupled assay gives a fluorescent read-out at excitation/emission wavelengths of 485/531. The assay was developed by Progenra, Inc. and has been licensed for sale by LifeSensors, Inc. as Ub-CHOP2-Reporter-Kit (#PR1101).
NCGC Assay Protocol Summary: The assay buffer, prepared fresh at the day of the assay, contains 20mM Tris-HCl pH 8.0, 2mM CaCl2, 2mM beta-Mercaptoethanol, 0.05% CHAPS. 3ul of 20nM (10nM final) USP2 core, which is stored on ice, is dispensed into a medium-binding black solid Kalypsys 1,536 well plate using the Kalypsys dispenser. The assay plate is then pinned with 23nL compound with the Kalypsys pintool in columns 5-48. The controls are pinned as follows: column 1 two-fold dilutions of 2M NEM in duplicate; column 2 2M NEM (final concentration 38.2mM); column 3&4 DMSO. The assay plate is incubated at RT for 30min. Subsequently, 1.5uL of 100nM (25nM final) Ub-CHOP2 and 1.5uL of 100nM (25nM final) Reporter Substrate (both stored on ice and protected from light) were dispensed into the plate using the Kalypsys dispenser. Plates were read after 60min RT incubation on a ViewLux (Perkin Elmer) plate reader using the following wavelengths Ex 485nm /Em 531nm. Data were normalized to the to AC100 inhibition (NEM). Concentration-response curves were fitted to the normalized data and the concentration-response curves were then classified based on curve quality (r2), response magnitude and degree of measured activity. The time zero reading was used to flag fluorescence artifacts. Keywords: ubiquitination, deubiquitination, proteases, profluorescent, MLSMR, MLPCN, NIH Roadmap, qHTS, NCGC
Potency is the fitted concentration of half-maximal effect.

| SMILES | activity change, negative = inhibition | Potency |
| --- | --- | --- |
| CO[C@H]1[C@@H]2C=CO[C@@H](O[C@H]3O[C@@H](CO)[C@H](O)[C@@H](O)[C@@H]3O)[C@@H]2[C@@]2(CO)O[C@@H]12 | 2.02% | – |
| Cc1cc2c(c(=O)n1Cc1ccccc1)C1O[C@](CCCCN3C(=O)c4ccccc4C3=O)(Cc3ccccc31)O2 | -1.2% [at 7.66 µM] | – |
| Cc1ccc(S(=O)(=O)CC(=O)Nc2sc(C)c(C)c2C(N)=O)cc1 | -0.595% | – |
| [O-][n+]1c2c(nn1-c1ccc(Cl)c(Cl)c1)-c1nonc1CC2 | -1.77% | – |
| COC(=O)c1ccccc1Oc1c(F)c(F)nc(N2CCOCC2)c1F | 1.09% | – |
| COc1ccc(-c2nc3cc(C)ccn3c2NC2CCCCC2)cc1SC1CCCCC1 | -1.09% | – |
| COc1ccc(CCOC(=O)CNC(=O)c2ccc(Cl)cc2Cl)cc1 | -0.806% | – |
| Cc1ccc(NC(=O)CC2C(=O)N(Cc3ccccc3)C(=S)N2NC(=O)c2cccc(F)c2)c(C)c1 (stereo not given) | 2.98% | – |
| O=C(CC1SC(=Nc2ccccc2)N(Cc2ccccn2)C1=O)Nc1cccc(Cl)c1 (stereo not given) | -5.62% | – |
| c1ccc2c(c1)C(=NC1CCCCC1)NC2=NC1CCCCC1 | 3.21% | – |
| CC(=O)C1=C(C)NC(=O)NC1c1cc(Br)ccc1OCC#N (stereo not given) | 2.25% | – |
| COc1ccc(OC)c(-c2c(=O)n(OCc3ccccc3Br)c3ccccc3[n+]2[O-])c1 | -0.713% | – |
| O=C1C=CC(=O)N1c1ccc(N2CCCCC2)cc1 | 1.37% | – |
| CCOC(=O)N1CCN(S(=O)(=O)c2ccc3c(c2)C(C)C(=O)N3)CC1 (stereo not given) | -0.965% | – |
| Cn1c(SCC(=O)Nc2nccs2)nnc1-c1cccnc1 | 4.4% | – |
| COc1ccc2nc(NC3=NCN(CC4CCCO4)CN3)nc(C)c2c1 (stereo not given) | 2.18% | – |
| COc1ccc(Br)cc1CN(C)CC(=O)Nc1cc(Cl)cc(Cl)c1 | 0.499% | – |
| Cc1cc(C(F)(F)F)c(C#N)c(SCC(=O)NC2CC2)n1 | 1.32% | – |
| O=c1c2ccccc2[nH]c(=S)n1CCN1CCC(=C(c2ccc(F)cc2)c2ccc(F)cc2)CC1 | -1.11% | – |
| O=C(CCl)Nc1ccc(Sc2ccc(NC(=O)CCl)cc2)cc1 | 0% | – |

| SMILES | activity change, negative = inhibition | Potency |
| --- | --- | --- |
| C=CCN(c1ccc(C(N)=O)cc1)S(C)(=O)=O | 2.25% | – |
| CC1CCN(C(=O)c2ccc(S(=O)(=O)Cc3cc(F)ccc3F)c([N+](=O)[O-])c2)CC1 | 3.21% | – |
| Cn1c(CC(=O)NNC(=O)c2ccccc2F)nc2ccccc21 | 2.01% | – |
| O=C(c1cccs1)n1nc(NCc2ccccc2)nc1NCc1ccccc1 | -0.569% | – |
| CCCOc1ccc(C(=O)C(CCC(CNCC)C(=O)c2ccc(OCCC)cc2)CNCC)cc1 (stereo not given) | 3.9% | – |
| Cc1cccc(C)c1NC(=O)C1(C)c2cccc[n+]2CC(=O)N1Cc1cccs1 (stereo not given) | 1.33% | – |
| COc1ccc(/C=C/C(=O)c2ccc(NS(=O)(=O)c3ccc(C)cc3)cc2)cc1O | -1.24% | – |
| CCC(C)n1c(-c2cc(OC)c(OC)c(OC)c2)nc2nc3ccccc3nc21 (stereo not given) | 3.89% | – |
| CC(C)N1C(=O)N(c2ccccc2)C(C)(O)CC1(C)C (stereo not given) | -5.46% | – |
| Cc1c(C=O)c2ccccn2c1C(=O)c1ccncc1 | -1.58% | – |
| CCC(C)c1ccc(NC(=S)NCc2ccccn2)cc1 (stereo not given) | 0.409% | – |
| CCOCCOCCC(C(=O)O)P(=O)(c1ccccc1)c1ccccc1 (stereo not given) | 3.9% | – |
| CCOc1nc(OCC)nc(-n2cc(-c3ccccc3)nn2)n1 | -0.746% | – |
| CC1O[C@H](OC2C(COC3OC(CO)C(O)[C@H](O)C3O)OC(OC3CC[C@]4(C)C(CC[C@@]5(C)[C@@H]4C=C[C@]46OC[C@@]7(CCC(C)(C)C[C@H]74)C(O)C[C@@]56C)C3(C)C)C(O)C2O)C(O)C(O)C1O (stereo not given in full) | 10.1% | – |
| CCNC(=S)N(CCN(CC)CC)Cc1cc2cc3c(cc2[nH]c1=O)OCO3 | 0.667% | – |
| Cc1coc2c(O)cc3c(c12)OC1(N2CCCCC2)C(=O)NCCCC31 (stereo not given) | 2.56% | – |
| Cc1cccc(N2CCN(Cc3nc(C4CC4)no3)CC2)n1 | -0.896% | – |
| O=C(CN1CCOCC1)N1CCCc2c1c(=O)oc1ccc(OCc3ccccc3)cc21 | 0.0242% | – |
| CC(C)(C)NC(=O)CSC(=Nc1ccccc1F)NC#N | 0.691% | – |
| Cc1ccc(-n2c(SCC(=O)N3CCC(C(=O)O)CC3)nc3ccccc3c2=O)cc1C | -1.95% | – |

| SMILES | activity change, negative = inhibition | Potency |
| --- | --- | --- |
| CCOC(=O)c1c(NC(=O)CCCN2CCOCC2)sc2c1CC(C)(C)OC2 | -0.479% | – |
| Cc1ccc(C2NC(C(=O)O)CS2)cc1 (stereo not given) | -0.252% | – |
| O=C(CSc1ncnc2c1oc1ccccc12)NC1CCCC1 | 0.138% | – |
| Cc1ccc(NC(=O)N2CCC(O)(c3cccnc3)CC2)cc1 | inactive | – |
| CCCCNC(=O)C(C)N(CCN(C)C)C(=O)CCCCCN1C(=O)NC(c2ccc(Cl)cc2)C(C(=O)OCc2ccccc2)=C1C (stereo not given) | -1.09% | – |
| Cc1ccc(NC(=O)C2CCC(C(C)(C)C)CC2)cc1S(=O)(=O)N1CCOCC1 (stereo not given) | -1.78% | – |
| CCCCN(CCCC)CCCNC(=O)CN1C(=O)COc2ccc(S(=O)(=O)N3CCC(C)CC3)cc21 | 1.56% | – |
| C=CC[n+]1c(-c2ccc(C)cc2)csc1NNC(=O)Nc1ccccc1 | 1.07% | – |
| Cc1ccc(C2(C(F)(F)F)N=C3Sc4cc(C)cc(C)c4N3C(=O)N2)cc1 (stereo not given) | 0.557% | – |
| COC(=O)c1ccc(COc2ccc(/C=C/C(=O)c3ccc(OC)c(CSCC(=O)O)c3)cc2OC)cc1 | – | 10 µM (active) |
| Cc1ccc(C2=NN(C(=O)CSc3nc(N)cc(N)n3)C(c3ccco3)C2)cc1 (stereo not given) | -0.905% | – |
| COc1ccc(C(=O)/C=C/c2ccc(-c3ccccc3)cc2)cc1CSCC(=O)O | 0.227% | – |
| CC(C)(C)[Si](OCC[C@@H]1C[C@@]1(C)[C@@H](NP(=O)(c1ccccc1)c1ccccc1)c1ccccc1)(c1ccccc1)c1ccccc1 | 3.45% | – |
| O=C1OC2(CCCCC2)CC2=C1C1O[C@](c3ccsc3)(Cc3ccccc31)O2 | -1.62% [at 7.66 µM] | – |
| COc1ccc2c3c(c(=O)oc2c1)C1O[C@](CCCCN2C(=O)c4ccccc4C2=O)(Cc2c1ccc1ccccc21)O3 | 0.0315% [at 7.66 µM] | – |
| CCN(CC(=O)Nc1ccc(NC(C)=O)cc1)C(=O)C1CC(=O)N(Cc2ccc(C)cc2)C1 (stereo not given) | 1.17% | – |
| CC(C)NC(=O)C(=O)NCCCOC(C)C | 0.0005% | – |
| CC(C)(C)C(=O)NC1CC2CCCC(C1)N2C(=O)Nc1ccccc1F (stereo not given) | -1.32% | – |
| CC(C)(C)n1ncc2c(=O)n(Cc3ccc(Cl)cc3)cnc21 | -1.06% | – |
| CSc1ccc(NC(=O)N2CC(C)OC(C)C2)cc1 (stereo not given) | 1.48% | – |
